Compound activity: PubChem, National Center for Advancing Translational Sciences (NCATS)
TSG101-PTAP inh: qHTS Assay for Iinhibitors of HIV-1 Budding by Blocking the Interaction of PTAP/TSG101; Fluorescence polarization, FITC-PTAP peptide / Tsg101 binding; Potency, µM (series often up to 115 µM), without a hit: top-dose activity change, negative = inhibition, hits mostly inhibitors; 340,000 tested, under 10 active; AID 493005, 2010; active = well fitted inhibition curve with a large enough effect in the main read-out, with a control signal flat, not every such curve was filed as active; inconclusive = small, poorly fitted or top-dose-only effect, or effect the other way, or a change in a side signal; inactive = no such curve, though single readings can be large or run the other way; note: % of control where 0% means no effect
Target sequence (Q99816 whole entry, looked up): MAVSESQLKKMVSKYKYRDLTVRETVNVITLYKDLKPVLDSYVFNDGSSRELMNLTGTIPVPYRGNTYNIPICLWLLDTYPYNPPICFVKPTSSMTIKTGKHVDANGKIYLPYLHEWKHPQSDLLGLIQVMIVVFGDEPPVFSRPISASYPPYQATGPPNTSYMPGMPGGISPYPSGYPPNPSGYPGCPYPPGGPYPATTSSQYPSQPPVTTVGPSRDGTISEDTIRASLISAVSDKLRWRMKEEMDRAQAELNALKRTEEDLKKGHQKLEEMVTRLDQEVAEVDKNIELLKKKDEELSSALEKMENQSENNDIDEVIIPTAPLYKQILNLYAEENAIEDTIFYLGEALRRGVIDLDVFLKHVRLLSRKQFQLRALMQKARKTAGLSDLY
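Compounds were pin-transferred onto Tsg101 binding domain (10 uM final) in HEPES pH 7.5 buffer, then FITC-PTAP peptide was added at 50 nM final. After 20 min at RT, polarization reported peptide displacement across a qHTS concentration series.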
SW480 rerep: A quantitative high throughput screen for small molecules that induce DNA re-replication in SW480 colon adenocarcinoma cells; SW480 DNA re-replication, Hoechst DNA content imaging, 48 h; 1.8% of 340,000 active; Potency, µM (doses to about 46.1 µM), for the others: at the highest dose re-replication activation, hits mostly activators; note: % of control where 0% means no effect; nearly all actives have a fitted effect of over 55% in size
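Hoechst fluorescence of nuclei (405 nm excitation, 500-530 nm emission) measured by plate-scanning imager after 48 hr compound exposure at 37 C; re-replication scored as increased number of nuclei with elevated intensity.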
MCF10A rerep: A quantitative high throughput screen for small molecules that induce DNA re-replication in MCF 10a normal breast cells | 2.9% of 350,000 active | MCF 10A DNA re-replication, Hoechst nuclear intensity, 48 h | Potency, µM (highest dose often 46.1 µM), for the others: at the highest dose activity, positive = re-replication, most hits filed as activators; note: % of control where 0% means no effect; nearly all actives have a fitted effect of over 50% in size
KB-V1 MDR tox: qHTS assay for MDR1-selective chemotherapeutics: Primary screen using the drug-selected MDR subline cells KB-V1. KB-V1 MDR cells viability, CellTiter-Glo, 72 h. Potency, µM (titrated, usually from 46.1 µM), actives largely listed as cytotoxic. 3.4% of 400,000 active. AID 1347076, 2019; note: % is set by controls: 0 for no effect and ±100 for the full control effect; nearly all actives have a fitted effect of over 60% in size
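Cells of the MDR subline KB-V1 are plated, dosed with compound at multiple concentrations, and incubated 72 h at 37 degrees C; CellTiter-Glo is then added and luminescence read after 10 min.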
KB-3-1 cytotox: qHTS assay for MDR1-selective chemotherapeutics: Primary screen using the parental adenocarcinoma cell KB-3-1. KB-3-1 viability, CellTiter-Glo ATP luminescence, 72 h. Potency, µM (doses to about 46.1 µM), most hits filed as cytotoxic. 1.4% of 400,000 active; note: % is set by controls: 0 for no effect and ±100 for the full control effect; nearly all actives have a fitted effect of over 60% in size
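Cytotoxicity in the drug-sensitive parental line KB-3-1 was scored as loss of CellTiter-Glo luminescence following 72 h incubation with compound. Values come from curve fitting of normalized concentration-response data.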
RGS4 inhibitor: Inhibitors of Regulator of G Protein Signaling (RGS) 4: qHTS; Regulator of G-protein signaling 4 (Homo sapiens), P49798; Transcreener GDP fluorescence polarization, RGS4-accelerated GTP hydrolysis; Potency, µM (titrated, usually from 114 µM), inactives show at the highest dose activity change, negative = inhibition, usual class: inhibitors; 0.039% of 390,000 active; note: % is set by controls: 0 for no effect and ±100 for the full control effect; nearly all actives have a fitted effect of over 75% in size
Target sequence (P49798 whole entry, looked up): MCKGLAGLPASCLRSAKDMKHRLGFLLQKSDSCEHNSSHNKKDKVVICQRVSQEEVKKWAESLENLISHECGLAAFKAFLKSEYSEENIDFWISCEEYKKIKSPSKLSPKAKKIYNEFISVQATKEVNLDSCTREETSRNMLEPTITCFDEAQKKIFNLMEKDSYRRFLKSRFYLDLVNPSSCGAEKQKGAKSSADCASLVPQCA
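MLSMR compounds (23 nl, pin-transferred) preincubated 10 min at room temperature with a 500nM (2x) first reagent, then RGS4 at 900nM (2x) plus Transcreener GDP mix added; fluorescence polarization (620/688 nm) read before and after 90 min at 30 °C.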
* hit, by the source's call; i = inactive; ? = inconclusive; . = no result shown; [ ] = remark or other dose. A selection: hits, their analogues and other compounds. The true share with any hit is near 6.6%. Unless noted, calls come from the whole dose curve; as a rule, active = well fitted curve in the direction sought with a large enough effect; inconclusive = small, poorly fitted or top-dose-only effect, or another doubt; inactive = no such curve, though single readings can be large; an effect the other way counts as inactive or inconclusive. Potency is the fitted concentration of half-maximal effect.

SMILES	TSG101-PTAP inh	SW480 rerep	MCF10A rerep	KB-V1 MDR tox	KB-3-1 cytotox	RGS4 inhibitor
COc1cc(C(=O)NCCOc2ccccc2)cc(OC)c1OC	-2.2%	0.5%	1.5%	?	i	20.8%
CCCCCc1ccc(-c2ccc(=O)[nH]n2)cc1	-29.9%	-1.1%	15.6%	5.17µM*	6.51µM*	-37.0%
CSc1nsc2nc(=O)c(/C=C3\C(C)=Nc4ccc(C)cc43)c(N)n12	-19.6%	?	9.2µM*	i	?	-26.1%
Clc1nc(-c2ccccn2)nc2scc(-c3ccccc3)c12	-5.9%	?	?	11.6µM*	?	-0.8%
CC(C)(C)OC(=O)[C@H](Cc1ccccc1)NC(=O)c1[nH]cnc1C(=O)Nc1ccc(Cl)cc1	?	?	?	?	?	-16.4%
O=C(NC1CCCC1)C(c1ccsc1)N(Cc1ccccc1)C(=O)Cc1cccs1 (configuration not stated)	-4.2%	7.9%	19.8%	4.61µM*	i	-0.5%
CCC(=NCc1ccccc1)c1c(C(F)(F)F)[nH]n(-c2nc3ccccc3s2)c1=O	4.5%	-10.6%	-0.9%	i	i	-16.7%
COC(=O)c1ccc2c(=O)n(CCN3CCOCC3)c(SCC(=O)C(C)(C)C)nc2c1	-5.1%	1.4%	-0.1%	10.3µM*	i	-1.9%
COc1ccc(N2CCN(C(c3ccccc3)c3nnnn3C(C)C)CC2)cc1 (configuration not stated)	.	.	.	i	?	-10.0%
CCc1ccc(NC(=O)CN2C(=O)C3(SCC(=O)N3c3ccccc3)c3ccccc32)cc1 (configuration not stated)	.	.	.	i	i	-2.3%
COc1ccc(-c2c(-c3ccc4c(c3)OCO4)noc2-c2ccsc2)cn1	.	.	.	?	i	.
Cc1nonc1OCCNC(=O)C12CC3CC(CC(C3)C1)C2	-0.3%	?	0.1%	23.1µM*	i	20.7%
COc1ccc(Nc2cc(C)c3cc(NC(=O)COc4cccc(C)c4)ccc3n2)cc1	.	.	.	i	?	10.7%
Cc1ccc(S(=O)(=O)n2nc(-c3ccccc3)nc2NCc2ccccc2Cl)cc1	.	.	.	i	i	-4.9%
O=C(CC12CC3CC(C1)CC(CC(=O)N1CCCC1)(C3)C2)N1CCCC1	-9.3%	-1.9%	2.6%	14.6µM*	i	3.7%
CCC(C)Sc1ccc(-c2nc3ccc(Cl)cn3c2NCc2ccccc2)cc1 (configuration not stated)	2.0%	15.3%	11.6µM*	i	i	-8.7%
COc1ccc(CNc2ncnc3cc(Cl)ccc23)cc1OC	-2.9%	-5.2%	17.6%	20.6µM*	?	-10.6%
CCOC(=O)CSc1nc2cc3c(cc2c(=O)n1CCCC(=O)NCCc1ccc(OC)c(OC)c1)OCO3	.	.	.	.	.	3.9%
O=C(NNS(=O)(=O)c1ccccc1[N+](=O)[O-])c1ccccc1[N+](=O)[O-]	-5.3%	0.517µM*	-13.5%	i	i	19.5%
N#CC(C#N)=c1ccc2c(c1)NC1(CCCCC1)N=2	-4.5%	13µM*	?	?	?	?
CCOc1cc(Br)c(CC(=O)NC2CCCCCC2)cc1OCC	4.8%	1.7%	?	10.3µM*	i	6.5%
Cc1cn2c(=O)cc(COC(=O)c3cccc(NC(=O)C(C)Oc4ccccc4)c3)nc2s1 (configuration not stated)	.	.	.	.	.	7.4%
Cc1ccc(S(=O)(=O)Nc2ccc3c4c(cccc24)CC3)c(C)c1	-2.5%	?	?	20.6µM*	?	-4.9%[11.4 µM]
CCN1C(=O)[C@H]2[C@@H](c3ccc(-c4ccc(Cl)c(Cl)c4)c(OC)c3)N3CCCC[C@@]3(C(=O)OC)[C@H]2C1=O	-1.0%	28.7%	26.3%	?	20.6µM*	-10.2%
COC(=O)[C@]12CCCCC=C1N(Cc1ccccc1)C(=O)[C@H](CC(=O)NCc1cccc3ccccc13)C2	.	.	.	i	i	.
SMILES	TSG101-PTAP inh	SW480 rerep	MCF10A rerep	KB-V1 MDR tox	KB-3-1 cytotox	RGS4 inhibitor
COC(=O)c1scc(-c2ccc(C)cc2)c1S(=O)(=O)Nc1cc(C)c(Cl)cc1OC	.	.	.	i	i	-5.2%
COc1ccccc1/C=C1\SC(=S)N(CCC(=O)Nc2cccc(O)c2)C1=O	-2.9%	-23.5%	10.3µM*	i	i	5.5%
Cc1cccc(N=CC=C2OC(C)(C)C(C)(C)O2)c1	-1.8%	20.6µM*	?	i	i	-8.5%
C=CCn1c(SCC(=O)OCC)nc2cc(C(=O)NCc3ccco3)ccc2c1=O	1.2%	-14.8%	27.3%	i	i	5.9%
OC(CN1C=CCc2ccccc21)c1ccc(Cl)cc1Cl (configuration not stated)	.	.	.	?	i	.
O=C(Nc1ccc2c(c1)OCO2)C(=O)c1c[nH]c2ccccc12	0.3%	1.8%	16.0%	i	6.51µM*	-11.5%
O=C(O)c1ccc(S(=O)(=O)c2ccc3c(c2)C(=O)N(c2ccccc2[N+](=O)[O-])C3=O)cc1	-2.2%	-2.8%	2.2%	i	i	-6.2%
Cc1ccccc1-c1nc2scc(CCNC(=O)c3ccco3)n2n1	.	.	.	i	i	19.2%
CN1C(=O)C(O)(CC(=O)c2ccc(F)cc2)c2cc(Br)ccc21 (configuration not stated)	-12.1%	?	?	i	25.9µM*	-12.4%
Fc1ccc2nncc(SCc3ccccc3Cl)c2c1	-0.5%	18.4%	18.4µM*	i	i	-14.8%
CCN1C(=O)[C@H]2[C@@H](c3ccc(-c4cccc(Cl)c4)cc3)N[C@@](CC(C)C)(C(=O)OC)[C@H]2C1=O	-6.5%	3.1%	-9.3%	?	?	-15.2%
CN(C)CCC(=O)c1ccc(F)cc1	-3.4%	?	?	i	i	31.1%[11.4 µM]
COc1ccc(CNC(=O)c2cnc3sc(N4CCCCCC4)nn3c2=O)cc1	.	.	.	.	.	-11.4%
Cc1cc(C)n2c(Nc3ccccc3)c(-c3ccc(C)o3)nc2n1	.	.	.	.	.	-18.0%
C=CCOc1c(Br)cc(/C=N/n2c(CC)n[nH]c2=S)cc1Br	-2.9%	?	16.4µM*	?	?	-3.3%
